Positions count from the first letter of the chain named.
Key:
Assay in all cases: protein-binding microarray (PBM); PBM: ~300 nM protein, 6 mM HEPES pH 7.8, 80 mM KCl, 0.5 mM EDTA, 0.5 mM EGTA, 6% glycerol, 35 ng/ul poly-dIdC, 1% milk, 1 h, room temperature; Ap Aiptasia and Nv Nematostella (sea anemones) / Co Capsaspora / Aq Amphimedon (sponge) / Dm Drosophila / Hu human; RHD is the Rel homology domain; high values mean tight binding
Conditions in all cases: dsDNA, one strand shown
GST-Ap-NF-kB RHD = biological target: T1, GST-Ap-NF-kB RHD (Exaiptasia pallida (Aiptasia), UniProt A0A913YAJ5 2-422)
T1 sequence: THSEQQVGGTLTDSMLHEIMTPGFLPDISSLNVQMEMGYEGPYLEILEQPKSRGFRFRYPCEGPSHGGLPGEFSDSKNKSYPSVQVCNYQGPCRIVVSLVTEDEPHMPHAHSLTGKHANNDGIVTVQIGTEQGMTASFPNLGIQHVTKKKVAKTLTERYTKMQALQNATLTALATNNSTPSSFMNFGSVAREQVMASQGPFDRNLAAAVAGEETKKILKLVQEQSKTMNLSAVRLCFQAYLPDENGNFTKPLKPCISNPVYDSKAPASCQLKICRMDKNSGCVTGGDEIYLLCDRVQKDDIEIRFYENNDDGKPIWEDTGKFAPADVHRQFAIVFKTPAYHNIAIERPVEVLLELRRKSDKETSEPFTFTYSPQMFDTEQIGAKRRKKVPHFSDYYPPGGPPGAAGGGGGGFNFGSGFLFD

[1] = biological target: T2, GST-Nv-NF-kB (Cys allele) (Nematostella vectensis, UniProt E5G601 2-411)
T2 sequence: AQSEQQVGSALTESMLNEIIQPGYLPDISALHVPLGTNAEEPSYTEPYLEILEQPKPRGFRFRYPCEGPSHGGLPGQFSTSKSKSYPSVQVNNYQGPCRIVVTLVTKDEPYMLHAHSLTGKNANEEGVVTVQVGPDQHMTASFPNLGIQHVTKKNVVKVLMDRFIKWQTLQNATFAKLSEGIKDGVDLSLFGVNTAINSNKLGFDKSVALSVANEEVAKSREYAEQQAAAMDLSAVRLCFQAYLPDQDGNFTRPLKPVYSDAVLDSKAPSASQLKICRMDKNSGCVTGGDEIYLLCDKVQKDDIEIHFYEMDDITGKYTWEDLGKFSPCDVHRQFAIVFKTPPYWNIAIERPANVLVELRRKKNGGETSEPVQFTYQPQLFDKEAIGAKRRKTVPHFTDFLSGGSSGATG

[2] = biological target: T3, GST-Nv-NF-kB (Ser allele) (Nematostella vectensis, UniProt A7UNT2 2-411)
T3 sequence: T2 sequence with Q21R, C66S, S207N, E215Q, V217A, E225K, A268E, D399E

GST-Co-NF-kB = biological target: T4, GST-Co-NF-kB (Capsaspora owczarzaki, UniProt F1ARL5 200-546)
T4 sequence: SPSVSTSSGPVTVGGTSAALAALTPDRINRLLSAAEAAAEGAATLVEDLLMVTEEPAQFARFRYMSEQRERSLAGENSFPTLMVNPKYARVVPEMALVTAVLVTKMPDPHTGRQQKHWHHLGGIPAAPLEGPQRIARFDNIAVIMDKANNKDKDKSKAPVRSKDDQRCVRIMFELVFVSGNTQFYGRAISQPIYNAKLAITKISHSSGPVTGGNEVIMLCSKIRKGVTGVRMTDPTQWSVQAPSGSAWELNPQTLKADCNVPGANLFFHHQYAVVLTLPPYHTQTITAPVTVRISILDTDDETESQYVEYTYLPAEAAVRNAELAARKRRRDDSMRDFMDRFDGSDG

GST-Dm-Relish = biological target: T5, GST-Dm-Relish (Drosophila melanogaster, UniProt Q94527 99-473)
T5 sequence: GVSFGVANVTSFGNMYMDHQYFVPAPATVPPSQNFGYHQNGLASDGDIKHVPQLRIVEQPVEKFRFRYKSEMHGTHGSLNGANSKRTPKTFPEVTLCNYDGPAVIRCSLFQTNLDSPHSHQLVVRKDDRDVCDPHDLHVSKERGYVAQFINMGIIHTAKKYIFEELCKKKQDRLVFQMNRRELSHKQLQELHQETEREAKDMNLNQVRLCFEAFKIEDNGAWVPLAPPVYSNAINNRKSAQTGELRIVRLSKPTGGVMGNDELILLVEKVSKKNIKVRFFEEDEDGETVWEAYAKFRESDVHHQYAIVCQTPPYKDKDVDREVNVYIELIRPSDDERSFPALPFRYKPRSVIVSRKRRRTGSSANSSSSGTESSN

GST-Aq-NF-kB = biological target: T6, GST-Aq-NF-kB (Amphimedon queenslandica, UniProt A9Y5G7 2-389)
T6 sequence: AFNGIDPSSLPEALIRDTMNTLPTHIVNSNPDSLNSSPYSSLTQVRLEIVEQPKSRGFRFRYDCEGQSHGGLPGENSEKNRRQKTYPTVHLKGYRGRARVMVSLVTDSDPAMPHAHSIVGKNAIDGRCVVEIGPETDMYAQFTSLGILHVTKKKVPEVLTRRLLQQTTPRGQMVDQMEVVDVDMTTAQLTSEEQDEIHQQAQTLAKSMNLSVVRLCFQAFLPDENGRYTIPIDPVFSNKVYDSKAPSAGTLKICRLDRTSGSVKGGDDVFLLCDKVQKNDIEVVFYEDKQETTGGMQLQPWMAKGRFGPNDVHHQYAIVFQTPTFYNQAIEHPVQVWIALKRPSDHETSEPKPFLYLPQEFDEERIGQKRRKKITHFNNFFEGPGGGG

Row | Sequence | binding signal (GST-Ap-NF-kB RHD) | binding signal [1] | binding signal [2] | binding signal (GST-Co-NF-kB) | binding signal (GST-Dm-Relish) | binding signal (GST-Aq-NF-kB)
1 | CCGATTAACATCAACGTTTCCCCTGATGTTAATCGGGTCTTGATTCGCTTGACGCTGCTG | 5.38 z-score | 6.77 z-score | 10.1 z-score | 7.56 z-score | 2.48 z-score | 4.46 z-score
2 | CCGATTAACATCAACCCCCCCCTTGATGTTAATCGGGTCTTGATTCGCTTGACGCTGCTG | 4.76 z-score | 4 z-score | 3.93 z-score | 5.09 z-score | 4.91 z-score | 4.47 z-score
3 | CCGATTAACATCAAGAGTTCCCCTGATGTTAATCGGGTCTTGATTCGCTTGACGCTGCTG | 7.18 z-score | 7.2 z-score | 7.72 z-score | 6.55 z-score | 7.58 z-score | 5.77 z-score
4 | CCGATTAACATCAAGGGGGGGCATGATGTTAATCGGGTCTTGATTCGCTTGACGCTGCTG | 4.34 z-score | 4.38 z-score | 2.83 z-score | 4.6 z-score | 3.45 z-score | 4.09 z-score
5 | CCGATTAACATCAGGGGAACATATGATGTTAATCGGGTCTTGATTCGCTTGACGCTGCTG | 5.1 z-score | 5.89 z-score | 6.74 z-score | 7.58 z-score | 4.08 z-score | 5.59 z-score
6 | CCGATTAACATCAACATTTTCCCTGATGTTAATCGGGTCTTGATTCGCTTGACGCTGCTG | 3.52 z-score | 5.79 z-score | 8.32 z-score | 4.91 z-score | 1.62 z-score | 3.41 z-score
7 | CCGATTAACATCACAGATTTCCCTGATGTTAATCGGGTCTTGATTCGCTTGACGCTGCTG | 3.88 z-score | 5.4 z-score | 7.17 z-score | 4.93 z-score | 2.66 z-score | 4.24 z-score
8 | CCGATTAACATCAATTTTTTCCCTGATGTTAATCGGGTCTTGATTCGCTTGACGCTGCTG | 3.79 z-score | 5.88 z-score | 7.47 z-score | 6.48 z-score | 2.71 z-score | 4.16 z-score
9 | CCGATTAACATCAATAGTTCCCCTGATGTTAATCGGGTCTTGATTCGCTTGACGCTGCTG | 6.43 z-score | 6.96 z-score | 8.51 z-score | 7.79 z-score | 6.77 z-score | 5.01 z-score
10 | CCGATTAACATCAGAAATCCCAATGATGTTAATCGGGTCTTGATTCGCTTGACGCTGCTG | 2.44 z-score | 2.13 z-score | 1.82 z-score | 1.84 z-score | 5.13 z-score | 2.14 z-score
11 | CCGATTAACATCAGGGAAAATCATGATGTTAATCGGGTCTTGATTCGCTTGACGCTGCTG | 3.91 z-score | 5.72 z-score | 7.02 z-score | 4.62 z-score | 1.46 z-score | 5.1 z-score
12 | CCGATTAACATCAGGGGAAGCACTGATGTTAATCGGGTCTTGATTCGCTTGACGCTGCTG | 5.88 z-score | 6.43 z-score | 6.99 z-score | 4.4 z-score | 9.95 z-score | 6.83 z-score
13 | CCGATTAACATCAGGATTTTCCCTGATGTTAATCGGGTCTTGATTCGCTTGACGCTGCTG | 5.75 z-score | 8.01 z-score | 7.34 z-score | 3.97 z-score | 4.83 z-score | 8.92 z-score
14 | CCGATTAACATCATCTGGGAAAATGATGTTAATCGGGTCTTGATTCGCTTGACGCTGCTG | 1.33 z-score | 2.91 z-score | – | 3.73 z-score | – | 1.45 z-score
15 | CCGATTAACATCACGGTAATCCCTGATGTTAATCGGGTCTTGATTCGCTTGACGCTGCTG | 4.31 z-score | 1.91 z-score | 1.84 z-score | – | 5.6 z-score | 4.77 z-score
16 | CCGATTAACATCAAGCCCCCCCCTGATGTTAATCGGGTCTTGATTCGCTTGACGCTGCTG | 5.25 z-score | 4.21 z-score | – | 4.89 z-score | – | 4.71 z-score
17 | CCGATTAACATCAGGAAAGTACCTGATGTTAATCGGGTCTTGATTCGCTTGACGCTGCTG | 3.4 z-score | 5.99 z-score | 8.2 z-score | – | 8.08 z-score | 6.27 z-score
18 | CCGATTAACATCAAACAGGGAAATGATGTTAATCGGGTCTTGATTCGCTTGACGCTGCTG | 2.71 z-score | 4.69 z-score | – | 2.47 z-score | – | 3.23 z-score
19 | CCGATTAACATCACCGCTTCCCTTGATGTTAATCGGGTCTTGATTCGCTTGACGCTGCTG | 1.62 z-score | 1.86 z-score | – | 1.46 z-score | – | 2 z-score
20 | CCGATTAACATCAAAAAACTACCTGATGTTAATCGGGTCTTGATTCGCTTGACGCTGCTG | 2.29 z-score | 3 z-score | 7.62 z-score | – | 6.2 z-score | 3.57 z-score
21 | CCGATTAACATCAATCCCCCCCATGATGTTAATCGGGTCTTGATTCGCTTGACGCTGCTG | 7.7 z-score | 5.57 z-score | 4.56 z-score | 6.68 z-score | 5.46 z-score | 4.81 z-score
22 | CCGATTAACATCAGTATTCCCCATGATGTTAATCGGGTCTTGATTCGCTTGACGCTGCTG | 6.37 z-score | 7.73 z-score | 6.79 z-score | 7.15 z-score | 4.54 z-score | 5.32 z-score
23 | CCGATTAACATCACGTTTTTCCCTGATGTTAATCGGGTCTTGATTCGCTTGACGCTGCTG | 3.81 z-score | 4.59 z-score | 6.7 z-score | 5.98 z-score | 4.58 z-score | 4.26 z-score
24 | CCGATTAACATCAGATTATCCCCTGATGTTAATCGGGTCTTGATTCGCTTGACGCTGCTG | 5.35 z-score | 6.05 z-score | 6.87 z-score | 5.37 z-score | 2.63 z-score | 4.98 z-score
25 | CCGATTAACATCAAAGCATTCCCTGATGTTAATCGGGTCTTGATTCGCTTGACGCTGCTG | 2.32 z-score | 3.04 z-score | – | 2.52 z-score | – | 3.35 z-score
26 | CCGATTAACATCAGGGAAGGACCTGATGTTAATCGGGTCTTGATTCGCTTGACGCTGCTG | 1.78 z-score | 2.28 z-score | 1.09 z-score | – | 4.44 z-score | 3.91 z-score
27 | CCGATTAACATCAAACTTTTCCCTGATGTTAATCGGGTCTTGATTCGCTTGACGCTGCTG | 3.37 z-score | 5.66 z-score | 6.83 z-score | 4.78 z-score | 1.45 z-score | 4.63 z-score
